Screen size: about 220,000 compounds; about 2,400 (1.1%) were called active.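 The calls were made as follows: active = inhibition above a per-campaign cutoff, the mean inhibition of all tested compounds plus 3 SD (cut at about 27% in these data); inactive = the rest.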 This excerpt belongs to a sample that is enriched for actives.
assay: parental Ba/F3 cell viability inhibition, counter-screen for JAK2V617F inhibitor project, murine pro-B, CellTiter-Glo luminescence (AID 1486); settings: CellTiter-Glo ATP luminescence, at 5.6 µM, hits give high values;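 also: 0% = DMSO wells and 100% = JAK Inhibitor I control wells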

SMILES | inhibition
CC(C)Nc1nnc(SCC(=O)/C=C2\N(C)c3ccccc3C2(C)C)s1 | 0.74% (inactive)
CCOC(=O)c1ccc(NC(=O)Cn2nnc(-c3ccc(C)cc3)n2)cc1 | 1.76% (inactive)
Cc1ccc2cc(/C=N/NC(=O)[C@@H]3CCCN3)c(Cl)nc2c1 | 0.27% (inactive)
COc1ccc(NC(=O)Nc2ccc3nc(C)c(C)nc3c2)cc1 | 1.19% (inactive)
Cc1cc(N)n(-c2ccc(S(=O)(=O)N3CCCC3)cc2[N+](=O)[O-])n1 | 4.29% (inactive)
Cc1noc(C)c1COc1cccc(C(=O)Nc2cccnc2)c1 | 1% (inactive)
Cc1ccc(-c2noc(CN3CCN(Cc4ccccc4)CC3)n2)cc1 | 3.84% (inactive)
Cc1ccc(NC(=O)Nc2ccccc2)c(Br)c1 | 5.76% (inactive)
Cc1cccc(Cn2cnc3c(N)c(C)c(C)cc32)c1 | 32.6% (active)
Fc1ccc(NC(=S)N2CCc3[nH]c4ccccc4c3C2)cc1 | 35% (active)
CCOC(=O)c1[nH]c2c(c1C)C(=O)CC(c1ccc(N(C)C)cc1)C2 (centres undefined) | 4.47% (inactive)
C/C(CC(=O)NC(C)c1ccccc1)=N\NC(N)=S (centres undefined) | -3.5% (inactive)
CC(C)c1cc(CN2CCOCC2)cc(C(C)C)c1O | -1.01% (inactive)
Cc1nn(-c2ccccc2)c(-n2cccc2)c1C(=O)O | 7.83% (inactive)
O=C(COC(=O)CCCNC(=O)c1ccc(Cl)cc1)Nc1cc(Cl)ccc1Cl | 2.29% (inactive)
COC(=O)COc1cccc2c(=O)n(CC(=O)NCCc3ccc(OC)c(OC)c3)ccc12 | -0.48% (inactive)
CN1/C(=C\C(=O)c2oc3ccccc3c2N)C(C)(C)c2ccccc21 | 10.9% (inactive)
CN1/C(=C\C(=O)c2cccnc2Cl)C(C)(C)c2ccccc21 | 5.33% (inactive)
CC#CC[N+](C)(C)CCCCCC | 43.8% (active)
CN(C)c1ccc(/C=N/N(Cc2ccccc2)c2ccccc2)cc1 | 8.22% (inactive)
CSc1ccc(/C=N/NC(=O)c2cccc(Cl)c2)cc1 | 1.81% (inactive)
COc1cc2c(cc1O)[C@H](Cc1ccc(Oc3cc(C[C@@H]4NCCc5cc(OC)c(O)cc54)ccc3O)cc1)NCC2 | 5.61% (inactive)
COc1ccc(C(=O)C2CCCN(C(=O)c3cnsn3)C2)c(C)c1 (centres undefined) | -0.94% (inactive)
COc1ccc(-c2cc(C(F)(F)F)nc(S(C)(=O)=O)n2)cc1OC | 32.3% (active)
Cc1ccc2nc(C)cc(N/N=C/c3ccc(F)cc3)c2c1 | 8.42% (inactive)

SMILES | inhibition
CCCOc1ccc(NC(=O)C2OC3OC(C)(C)OC3C3OC(C)(C)OC23)cc1 (centres undefined) | 4.19% (inactive)
COC(=O)COc1cccc2c(=O)n(CC(=O)NCc3ccccc3)ccc12 | 44.3% (active)
CN(C)CCCNC(=O)/C=C/c1ccc(OCc2c(F)cccc2Cl)cc1 | 7.63% (inactive)
CC(C)C(C)(C#N)NC(=O)CSc1nncn1-c1ccccc1 (centres undefined) | 6.72% (inactive)
COc1ccc(-c2nn(C)c(=O)c3ccccc23)cc1NC(=O)COc1ccccc1 | -0.19% (inactive)
Cc1ccc2nc(Nc3ccccc3O)nc(-c3ccccc3)c2c1 | 2.87% (inactive)
COc1ccc(NS(=O)(=O)c2ccc(Oc3c(C#N)cccc3C#N)cc2)cc1 | 42% (active)
CCOC(=O)c1ccccc1NS(=O)(=O)c1ccc(OC)cc1 | 5.36% (inactive)
CC(=O)Nc1cccc(OCC(=O)/C=C2\N(C)c3ccccc3C2(C)C)c1 | 44.2% (active)
CCOc1ccc(-c2nc(N)ncc2-c2ccccc2OC)c(O)c1 | -0.51% (inactive)
COc1ccc(Br)cc1CN(C)CC(=O)Nc1cc([N+](=O)[O-])ccc1OC | -2.62% (inactive)
COc1ccc(-n2c(SCC(=O)NCc3ccco3)nnc2-c2c[nH]c3ccccc23)cc1 | 7.39% (inactive)
O=C(NCC1CCCCC1)c1cc(S(=O)(=O)N2CCCCC2)ccc1N1CCOCC1 | 8.85% (inactive)
O=C(c1cccnc1)N(c1cc2sc(=O)oc2c2ccccc12)S(=O)(=O)c1ccccc1 | 12.4% (inactive)
CC12CCC(C(=O)N(NC(=O)c3ccccc3O)C1=O)C2(C)C (centres undefined) | 8.25% (inactive)
COc1ccc(CC(NC(C)=O)C(=O)NC2CCN(C(=O)C3CC3)CC2)cc1OC (centres undefined) | -2.26% (inactive)
Cc1ccc(CN(C)CC(=O)Nc2cccc([N+](=O)[O-])c2)o1 | 1.42% (inactive)
O=C1NC(c2ccc(-c3ccccc3[N+](=O)[O-])o2)C(C(=O)c2ccc(Cl)cc2)C(O)(C(F)(F)F)N1 (centres undefined) | 6.99% (inactive)
COc1ccc(NC(=S)Nc2ccccc2Cl)cn1 | 9.94% (inactive)
COc1ccccc1/C=N\Nc1cc(C)nc(-n2nc(C)cc2C)n1 | 7.87% (inactive)
O=c1oc2ccccc2cc1-c1csc(Nc2ccc(O)cc2)n1 | 37.3% (active)
Cc1ccc(Oc2nc(-c3ccccn3)nc3ccccc23)cc1 | -1.39% (inactive)
Cc1ccc2c(c1)C(O)(CC(=O)c1cccc(-n3cccc3)c1)C(=O)N2 (centres undefined) | 9.56% (inactive)
COc1cc(OC)c(OC)cc1/C=N/Nc1ncnc2c1[nH]c1ccc(C)cc12 | -0.75% (inactive)

Reference: PubChem BioAssay AID1486 (The Scripps Research Institute Molecular Screening Center, 2009)
